Assay outcomes as filed in PubChem.
Hits are enriched below; roughly 4.6% of the tested compounds scored in any of these assays.
TRHR enhancer: allosteric enhancers of human TRH receptor; TRHR cells, fluo-8 calcium fluorescence, EC20 TRH enhancement; AID 493056; 0.66% of 360,000 active; enhancement, % at 2 µM; P34981; in the data active means enhancement above about 30%; further: 0% is about no effect
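Enhancer read-out: after compound pinning and an initial kinetic agonist-mode read, an EC20 of TRH (10 nM final) was injected and fluo-8 calcium signal (Ex 480/Em 530) followed at 1 s/cycle for 100 cycles in TRHR-expressing cells.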
D1 agonist: activates the human D1 dopamine receptor; P21728; HEK293 T-REx D1 cells, calcium flux, agonist mode; activation, % at 2 µM; 1% of 360,000 active; AID 504660; further: 0% is about no effect
Target sequence (P21728 whole entry, looked up): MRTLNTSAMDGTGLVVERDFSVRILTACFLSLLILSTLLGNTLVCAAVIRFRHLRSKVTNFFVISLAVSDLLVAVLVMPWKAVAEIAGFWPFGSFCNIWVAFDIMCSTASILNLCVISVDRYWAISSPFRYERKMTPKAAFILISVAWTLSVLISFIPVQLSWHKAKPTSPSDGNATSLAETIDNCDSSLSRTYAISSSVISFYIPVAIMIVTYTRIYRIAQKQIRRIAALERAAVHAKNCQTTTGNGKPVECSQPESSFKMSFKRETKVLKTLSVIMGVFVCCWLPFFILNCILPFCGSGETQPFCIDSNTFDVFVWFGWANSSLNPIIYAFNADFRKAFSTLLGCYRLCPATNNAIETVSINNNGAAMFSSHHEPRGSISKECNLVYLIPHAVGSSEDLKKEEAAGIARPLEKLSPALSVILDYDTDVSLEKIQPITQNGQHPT
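Inducible HEK293 T-REx D1 cells, force-coupled to calcium signalling, were plated at 4000 cells/well with tetracycline and held overnight at 30 C. After no-wash calcium dye loading, compound-evoked calcium rise over 180 s flagged agonists.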
D1 antag: antagonists of human D1 dopamine receptor; P21728; HEK293 TREx D1 cells, calcium flux, dopamine EC80; stronger effect = lower value; activity change, negative = inhibition, % at 10 µM; 3.2% of 360,000 active; in the data active means activity change below about -30%; further: on the % scale 0 is the no-effect control and ±100 the full control effect
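Cells carrying a force-coupled, tetracycline-inducible human D1 receptor report calcium flux. Each well gets a 10 s baseline, compound with 180 s monitoring, then an EC80 dopamine stimulus with a second 180 s kinetic read.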
D1 potentiator: enhances dopamine response at the human D1 receptor; P21728; HEK293 TREx D1 cells, calcium flux, dopamine EC20 potentiation; potentiation, % at 10 µM; 0.036% of 360,000 active; AID 504651; in the data active means potentiation above about 30%; further: 0% is about no effect
TRHR ag: TRH receptor (human) agonism; P34981; TRHR cells, calcium flux fluo-8, FDSS agonist mode; activation, % at 2 µM; 0.18% of 360,000 active; AID 493084; further: 0% is about no effect
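Read-out: compound-evoked intracellular calcium rise in TRHR cells, fluo-8 dye, kinetic FDSS fluorescence at 1 s/cycle following a 10-cycle baseline. Cells cultured overnight before dye loading (30 min–1.5 h, RT).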
* hit, by the source's call; / = not tested or not shown; ! = not confirmed by another sample. Unless noted, no stated cut-off is given here; in the data, active means activation above about 30%; inactive means the rest.

SMILES	TRHR enhancer	D1 agonist	D1 antag	D1 potentiator	TRHR ag
COc1ccc2oc3cc(C)[n+]([O-])c(-c4ccc(C)cc4)c3c2c1	1	1	4	1	0
CCOC(=O)/C(C#N)=C\c1cn(C)c2ccccc12	-1	3	-32*	-4	-1
CC(=O)N1CCN(C(=O)c2ccc(Cl)c(S(=O)(=O)N3CCc4ccccc43)c2)CC1	-9	0	-8	-6	0
CC(C)C(=O)Nc1ccc(Nc2ccccc2)cc1	4	3	-15	-2	0
COC(=O)c1cn(NC(=O)/C=C/c2ccc(OC)c(OC)c2)c(=O)c2ccccc12	0	0	-74*	-11	1
COc1ccccc1N1CCN(C(=O)c2cc3c(=O)n(Cc4ccco4)ccc3nc2C)CC1	0	1	-9	-6	0
Oc1ccc(N=Nc2n[nH]c(-c3ccccc3)n2)cc1	8	0	0	1	0
Cc1ccc(C)c(S(=O)(=O)c2cn(C)c3cc(N4CCCCC4C)c(F)cc3c2=O)c1 (configuration not stated)	37*	3	11	2	0
CSc1ncccc1C(=O)NNC(=O)c1ccc(NS(=O)(=O)c2cccs2)cc1	-6	0	-45*	5	0
COc1cc(/C=C/c2cc[n+](C)cc2)ccc1OCC(=O)Nc1ccccc1	-2	2	-9	-7	1
Cc1cc(C)n(-c2ccc(C(=O)Nc3ccc(S(=O)(=O)NCc4ccco4)cc3)cc2)n1	1	9	-41*	-6	-2
Cc1ccccc1C(=O)N=c1ccn(-c2nc3ccccc3nc2NS(=O)(=O)c2ccc(F)cc2)cc1	-3	70*	-25	-6	12
COc1ccc(C(=O)NCc2ccc3c(c2)CCN3C(=O)c2ccc(C)cc2)cc1	0	4	-9	-2	-1
COc1cc(C(=O)N/N=C(\c2ccccc2)c2ccccn2)cc(OC)c1OC	4	0	-10	-8	0
CC(=O)Nc1ccc(S(=O)(=O)NCC(=O)OCC(=O)N2CCc3ccccc32)cc1	-1	3	7	-1	0
COc1ccccc1NC(=O)c1nc(S(=O)(=O)Cc2ccccc2)ncc1Cl	-10	4	-38*	-8	-1
CCOC(=O)c1ccc(NC(=O)CN2C(=O)COc3ccc(Cl)cc32)cc1	-5	-1	-11	-5	2
CN(C)c1ccc(/C=C/C(=O)c2cccnc2)cc1	6	176*	0	-9	95*
Cc1c(C(C)(C)C)s/c(=N/S(=O)(=O)c2ccccc2)n1C	3	0	-35*	-9	0
COc1ccc(CNC(=O)COC(=O)c2n[nH]c3ccccc23)cc1	0	2	-6	5	0
COc1ccc(S(=O)(=O)N(C)CC(=O)NC2CCCCC2)cc1Cl	-1	1	-2	2	-1
COc1ccc(-c2cn3c(C)c(C(=O)Nc4cccc(C)n4)sc3n2)cc1	1	1	-59*	-4	1
O=C(COC(=O)CNC(=O)c1ccccc1)NCCc1ccccc1	-3	5	4	2	0
O=C(Cc1ccccc1)N/N=C/c1cc2c(cc1Cl)OCO2	12	16	-40*	-11	0
Nc1nc(C(F)(F)F)c(Br)c(=O)n1N	-24	1	-30*	-5	1
SMILES	TRHR enhancer	D1 agonist	D1 antag	D1 potentiator	TRHR ag
CN(C)c1ccc(/C=C(/C#N)C(=O)NCc2ccccc2)o1	-2	102*	-3	-4	43*
O=C(NCCCCc1ccccc1)c1nn(-c2ccccc2)nc1CO	-2	3	-19	-3	-1
O=C(COC(=O)c1ccc(O)cc1O)c1ccc2c(c1)OCO2	-10	1	-15	2	0
COc1ccc(-c2[nH]ncc2CN2CCC(OCc3ccccc3)CC2)c(F)c1	1	11	-52*	-5	0
O=C(O)CC(C(=O)Nc1ccc(Cl)cc1Cl)C1CCCO1 (configuration not stated)	-4	0	-63*	-2	1
Cc1ccc(OC(=O)C(F)(F)F)c2c1NCCC2	-4	0	-22	34*	0
CCOc1ccc(OCC)c(NC(=O)Cn2nc(CC)n3c(cc4sccc43)c2=O)c1	0	1	-6	-5	1
Cc1ccnc(N/C=C(\C#N)c2nc(-c3cccc(Br)c3)cs2)c1	26	160*	-36*	-6	0
Cc1ccccc1NC(=O)c1ccc2c(O)c(S(=O)(=O)c3ccccc3)c(=O)[nH]c2c1	3	5	12	0	0
CC(C)OCCCNC(=O)CSc1c2c(nc3ccc(Cl)cc13)CCCC2	-11	0	-14	-1	-1
CSc1ccc(CNCc2ccc3c(c2)OCO3)cc1	2	36*	-4	-4	-1
Cn1cc(S(=O)(=O)N2CCOCC2)cc1C(=O)Nc1ccc(Cl)c(C(F)(F)F)c1	13	9	3	0	0
COc1ccc(C(=O)Nc2ncc(C)s2)cc1S(=O)(=O)N1CCOCC1	32*	0	12	-4	2
COc1cc(OC)c(NC(=O)CC(c2cccs2)N2Cc3ccccc3C2=O)cc1Cl (configuration not stated)	-6	5	27	-2	0
CC(C)C[C@H](NC(=O)c1nc[nH]c1C(=O)NC(c1ccccc1)c1ccccc1)C(=O)OC(C)(C)C	-12	11	-33*	-5	0
O=C(CNC(=O)c1ccc2n[nH]nc2c1)OC(C(=O)Nc1cc(C(F)(F)F)ccc1Cl)c1ccccc1 (configuration not stated)	9	3	3	13	-2
CCCCc1nnc(SCc2cc(=O)c3cc(F)ccc3[nH]2)n1C	-4	-2	-5	-1	0
c1ccc2c(Nc3nc(N4CCOCC4)c4ccccc4n3)cccc2c1	-5	1	-48*	-22	0
O=C(NC1CC1)c1c[nH]c2ccc(S(=O)(=O)Nc3cccc(C(F)(F)F)c3)cc2c1=O	40*	3	1	6	1
Cc1ccc(OCCSc2nc3ccccc3n2CC(=O)N2CCCCC2)c(C)c1	-7	8	-44*	-3	0
CCOC(=O)c1cccc(NC(=O)c2cnc(N3CCCCC3)c3ccccc23)c1	-4	0	16	-4	0
Cc1ccc(NC(=O)COC(=O)Cn2cnc3c2c(=O)n(C)c(=O)n3C)c(Cl)c1	24	4	1	-6	1
CCN1CCN(c2ccccc2NC(=O)C(C)Oc2ccc(C(C)=O)cc2)CC1 (configuration not stated)	7	0	-49*	-4	0
Cc1ccccc1-c1noc(C(C)NC(=O)c2ccco2)n1 (configuration not stated)	3	3	-40*!	0	0
